In all, about 53,000 sequences went through this assay and about 3,700 (7%) were called active. This is one part of a sample in which actives are shown more often than they occur. A number with no mark means an inactive call.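 How the source made its calls: active means gene knockdowns whose robust z-score for IL-1 alpha signal is at least 2 or at most -2, so actives lie on both sides; inactive means the rest.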
Assay: Components of the Cytosolic LPS Sensing Pathway: Gene Identification via Genome-wide siRNA Screen;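 further: robust z of the log signal after scaling to non-targeting control siRNA wells of the plate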
Conditions: RAW264.7 macrophages, IL-1a HTRF, actives lie on both sides, screened at 100 nM (by protocol), cells primed 5 h with Pam3CSK4 first
Method in brief: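 Mouse macrophage line RAW264.7 is transfected with siRNA (100 nM final), grown 48h, primed with TLR ligand Pam3CSK4 5 h and given intracellular LipidA 24 h. IL-1a in supernatant is read by HTRF and viability by luminescence.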

Sequence	z-score
CGAAUGGCUAUCAGUGAGGTT against Tbc1d20	-1.04
GGAAGUUUGUUUGCUGUUATT against Slx4ip	1.08
GGAGUAUGAAUGCUAUGUCTT against Fsd2	-3.24 (active)
GCCAUCUACUUUGUUAUAGTT against Kcnk4	0.725
GGAAGUCAGACAGAUUUAATT against Prss33	2.69 (active)
GCCUAUCUACGACCUCAUCTT against Kel	-0.768
GGAGAUAUGGCCAUCACUCTT against Toe1	1.11
GCCGUUAAACAGUUCUCCCTT against Cyb561a3	-0.455
GGCACGAGGCAGAAUUUUATT against Kctd3	0.696
GGUCAAGGCUGUCAAGUUGTT against Wdr45b	-0.13
CGUAUAUCGAUGAAGAUGATT against BC016579	-1.12
GGAGUUGGAGAAUGACACGTT against Ift88	1.14
GGACAACUCGAGUCUUAAATT against Poln	1
CGAAAUUUAACUUGAACAGTT against Toporsl	0.659
GGGAUAACACUCCUGUUUUTT against F630111L10Rik	-1.06
GGAGACUGUCAUGGCUGUGTT against Olfr397	-1.84
GGAUAUGCUCAGAGGUUUUTT against Pex11g	2.2 (active)
CCAAAACAACCACAAGUAGTT against Zfp385c	-2.96 (active)
GGUAGAAAAGCUUCUGAAATT against Ap1g1	0.349
GGUCUCAGUUGGAAUUAUUTT against Pds5a	-0.806
GGUCGUUAUCACUCUCUAUTT against Pkd1l3	3.34 (active)
GGAAGUGUAUUCAAGAAGUTT against Tapt1	3.02 (active)

Sequence	z-score
GCCAAUGAAAACCUUUUGCTT against Parp9	-0.736
GGAGUCCUGAAGAAUAAAGTT against Tff3	-0.0657
GCAUCCCAGAUAUUGAGCATT against Arrdc1	2.52 (active)
GGCUGUGGAAGUGCAGAACTT against Dnmt3a	-2.53 (active)
GGUGCUGUUGAAUUGUGGGTT against Wdr77	-0.366
GGAGUUUGUAACCCUCCUGTT against Cabp7	1.07
GGAUGAUGUGAUGAAGAUCTT against Fgfr4	-0.0955
GGACACUGUACUCAAACCUTT against Cntnap5b	-2.86 (active)
GGAUAUGAAACACCAGAUCTT against Naip2	-1.89
GCAAUGGUUGAAGAAAUUUTT against Tnip3	0.69
GCACAGGUCUAAUUCGUCUTT against Grik1	-2.78 (active)
CGAACCCUAGCGGAAAUUGTT against Nono	-1.54
GCCGGCAGUAAAGAUUCAUTT against Cog2	0.938
GCUCCAGCUCUGCUUUAAGTT against 4931440P22Rik	1.28
CCAGGAACAGCUAUCGGAUTT against Homer2	-0.271
GGUCCUUUGAUGCUGACUGTT against Sfrp4	-2.07 (active)
GGUUAAAAAUGCCAUUAGATT against Olfr1233	0.133
GCGAGUGACACAUCUUCUCTT against Klhl7	0.467
GAUGAAAGCUACAAUGAAGTT against Srpx2	1.67
GGACUUUGAAGAACUAAGUTT against Tfrc	1.01
GGAAAUAUAUGUCAUGUCATT against Nars	2.37 (active)
GCUAACAACGUGUGCUUCUTT against Fam20a	-0.174

Sequence	z-score
GGAUUCACGUAAGAUUGACTT against Prl6a1	0.0592
GGCUCAUUUGCUGAGUGUGTT against Fscn2	1.68
GGCCACCUUCUUUGAGGUATT against Snai1	1.11
GGUGCUCAGCAUGUUUGCUTT against Avpr1b	-1.06
CCCGGAAUAAGACAAUUUCTT against Olfr788	0.282
CGAAUGAGAUUUUCACUCUTT against Tek	1.07
GCUUAUAAGAGUCUAUCUUTT against Stam	-0.217
CCGUUAGAGCUGUUAUUUUTT against Olfr556	0.959
CCUAAGUACUGUAAGAAUATT against Mycn	0.506
CGUGCCAAUUGAAAAAAACTT against Prkn	1.23
GGACUUGGAGAGCAAAAGCTT against Ano2	-2.14 (active)
GCCUUCAUUAUUUUAAUGCTT against Ilf3	0.0185
GGGAUGUAUUUCAACAACUTT against Wwox	0.0276
UGUUCCUAGGUCAGCUACUTT against Olfr1200	-1.54
CCUAGAUUCUCCAAACUAATT against D630029K05Rik	-0.238
GGCCUGUUGAUUGCAUAUUTT against Sppl2a	-1.01
GCAGGUGCCUUCAAAAACCTT against Pm20d2	-0.926
GGGUCUCAAAGCAGUUUUUTT against Rhoj	3.99 (active)
GGCCUGCUUCAAACAGUUUTT against Slc1a6	0.648
GGGUUUCUGUUUGAUUCCATT against Gria1	-0.747
GCUCGUUUGAUGCUGUCUCTT against Prkag1	-1.17
GGAAAGUUGUGAACUCUAATT against Olfr1157	0.583

Sequence	z-score
GGAGGGCAGAUCUACGAUGTT against Aars	0.182
GCUUGUGCCAAGCAUUCUUTT against Rdh1	0.861
GGUGUGUUCCCAACUGGUGTT against Olfr1124	2.04 (active)
GCAUUUCGUCAGGGCAAAATT against Fuca1	-0.515
GCUUCCUCUUAUCAUAUAATT against Rgs13	-0.119
GGGUUUCUGACCCUUGGUUTT against Vmn1r220	-1.42
CCAGAAUACUGGGAUACAATT against B4galnt3	-0.577
GGCCUUCACGUCUGGAAAUTT against Cnot10	-0.163
GCAGGCGAUAUAGAAGCAATT against Frg1	0.475
CCAGACAUGAAACUUGUAUTT against Mms19	-0.165
CCAUUGUUUGACUCAAAACTT against Gjc3	0.62
GCAUACCUAGACUGAAAACTT against Rilpl2	-0.477
GCAAGGACCAAAUUACAUATT against Itgb3bp	2.45 (active)
CCCAUUCUGUAUAUAGUGCTT against Adam6a	-0.0363
GGAGAUUCAGAUCAAAGAGTT against Scyl1	-0.182
GUUUGUCUAGCUUCAGAUGTT against Rims4	1.78
CCCUAUUUGACAAAUUCCUTT against Cdo1	0.245
GGAGACUGUGGAUUUAAUUTT against Sult1a1	2.07 (active)
GGGACUGGAUUUCUGUAUUTT against Derl1	-0.694
GGCCUUAGAAUUUGAUUCUTT against Slc30a8	0.814
CCAAUGUGCUCAUGCUCUATT against Nodal	1.06
GGGCAUGGAACAAGAUGUCTT against Nckipsd	-2.43 (active)

Sequence	z-score
GGAAUUUUACCUUUUGGAUTT against Tm9sf3	0.408
GGAAGAGGAUAGGCAGGAATT against Gfer	2.03 (active)
GGCUUUGAGAGGAACACCATT against Sh2d4b	-2.49 (active)
GCUGGUGAGUCACUGAUGATT against Med22	1.32
GGAAUAUCAGAAUACCAUCTT against Cnpy4	0.89
GGAAAGUUCCAAGUUACCATT against Arl13b	1.18
GGGAAGUGCAUGCUCAUCUTT against Smarcal1	-0.187
GGACGUGUUUGGGAUUGUUTT against Csad	-0.765
GCUAAGCGAAGAGUUUAACTT against Dlgap3	0.691
GGCUGGCUUUGAACUCAAUTT against Zfp36	-1.28
GGGUAGCUUUAAAUAAAGGTT against Olfr801	2.47 (active)
GGGUGCAUUUGAGAAGAUCTT against Casd1	4.11 (active)
GGAACUGACUGCCUAUUCCTT against Gnb3	1.08
GGCCUUUGUAGUAUCCCAGTT against Nudt16	-0.709
GGACGGUCCUCUUAAAAGATT against Chat	-0.394
GGUUCAUCCAACUUUCAAGTT against Stac3	0.587
GCACUGCAUAUUCCGCACUTT against Nubp2	1.4
GGAAAAUGGUUGGUACUUUTT against Vwc2	0.219
CCUAGACAAAGUUUCAAACTT against Xrcc4	-0.662
CGUGGUCUCGGACACUUUCTT against Hcn2	-0.096

Source: PubChem BioAssay AID1508600 (Functional Genomics Laboratory (NCATS/FGL), 2020)
